From ChEMBL document CHEMBL3988442, “University of Dundee, Small-Polar-MMV Screening Library” (2021) come the findings set out here.

Hit rate of the full screen: of about 48,000 compounds, about 13,000 (27%) showed an effect of 50% or more. The list shows a part of the results.

For this assay, the system named is Wolbachia pipientis. Description: Anti-Wolbachia Cell-Based Screen. The class given is functional. Set-up: scale not given: in the data most compounds retested in dose-response had high values. Conditions: 5 µM.
Turning to `CCCC(C)CS(=O)(=O)NCCc1csc(N2CCCC2)n1` (stereo not drawn), the “Percent Effect” value is recorded as 5.842%.
Take `Cc1ccc(CS(=O)(=O)CC(=O)NCc2ccccc2F)cc1`: the “Percent Effect” value is listed as -26.12%.
For `CC(C)=CCC1(CO)CCCN(S(C)(=O)=O)C1` (stereo not drawn) the value was -9.202%; for `O=c1nc(SCc2ccncc2)c2c(n1CCO)CCCC2`, -12.21%; for `COc1ccc(CC(=O)N2CC[C@H](CO)[C@H](O)C2)c(OC)c1`, 2.348%.
For `CN1CC2(CCN(C(=O)c3ccc4nccnc4c3)CC2)CC1=O` the value was -6.042%; for `Cc1nnc(CCNC(=O)[C@H]2CNC[C@@H](C(=O)N3CCCC3)C2)s1`, 111.1%; for `CC(C)NC(=O)COc1ccc(-c2nc(C(C)C)no2)cc1`, 114.1%.
For `CCCc1ncc(C(=O)N2CCOC(c3nc(C)n[nH]3)C2)s1` (stereo not drawn) the value was 1.166%; for `CC(C)(O)CN1CCN(C(=O)c2ccn(-c3cccc(F)c3)n2)CC1`, -183.4%; for `CCCc1nnsc1C(=O)NCC1CCN(c2ccccn2)CC1`, -9.247%.
For the compound `CCN1CCN(S(=O)(=O)N2CCCCCC2)[C@H]2CS(=O)(=O)C[C@H]21`, the “Percent Effect” value is listed as 2.124%.
The figure for `COCCNC(=O)C[C@@H]1COC[C@H]2CN(CC3CCOCC3)C[C@@H]12.O=C(O)C(F)(F)F` is 95.67%; for `CC(C)CN1CC[C@@H]2[C@@H]1CCN2C(=O)N1CCCC1.O=C(O)C(F)(F)F` it is -1.369%; for `COC1CCCN(C(=O)NCc2ccc(C(=O)N(C)C(C)C)cc2)C1` (stereo not drawn) it is -8.588%.
For `CN(C)CCN1CCOCC12CCN(C(=O)C1CC1)CC2.O=C(O)C(F)(F)F.O=C(O)C(F)(F)F` the value was 105.8%; for `CO[C@H]1CO[C@@]2(CCCN(C(=O)N3CCCC3)C2)C1`, 89.24%.
The figure for `COC(=O)[C@H]1CN(C(=O)NC(C)C)CCN1C(=O)C1CCCCC1` is -4.407%; for `CC(C)CN1C[C@H]2C[C@H](C(=O)NC3CCC3)[C@@H](C1)O2.O=C(O)C(F)(F)F` it is 89.64%; for `CCc1cn[nH]c1C1CCN(C(=O)c2cc(C#N)c(=O)[nH]c2C)CC1` it is 0.2267%.
For the compound `N#Cc1cc(Br)ccc1NC1CCN(CC(N)=O)CC1`, the “Percent Effect” value is -6.071%.
For `O=C(c1ccncc1)N1CCCC(c2cc(C(F)F)n3ncnc3n2)C1` (stereo not drawn) the value was 88.08%.
Regarding `c1cc2nccc(CC3CCCN(Cc4ncc[nH]4)CC3)c2cn1` (stereo not drawn), the “Percent Effect” value is given as 3.513%.
The figure for `Cc1nc(SC2CCN(c3sccc3C#N)C2=O)oc1C` (stereo not drawn) is 85.81%; for `CN(CCO)c1nc(-c2ccccn2)nc2c1CCNC2` it is -7.259%; for `CC(C)CC(C)NC1CCN(c2cccc(-c3cscn3)c2)CC1` (stereo not drawn) it is -3.86%.
With `Cc1nn(C)cc1S(=O)(=O)N[C@@H]1CCC[C@@H](n2ccnc2)[C@@H]1O`, the “Percent Effect” value is listed as 85.24%.
The figure for `CC(C)(C)c1cnc(CN2CCCS2(=O)=O)o1` is -7.665%.
Regarding `O=C(c1ccncc1F)N1CCN(CC2CC2)c2ncccc2C1`, the “Percent Effect” value was 10.49%.
For `COC(=O)CCC(=O)N1CCc2[nH]nc(-c3ccc(F)c(F)c3)c2C1` the value was 3.026%; for `CSc1ccc(NC(=O)NCC(O)C(C)C)cc1F` (stereo not drawn), -14.41%.
The figure for `CN(C)c1cccc(C(=O)Nc2cn(C)c(=O)n(C)c2=O)c1` is -7.07%.
For `CC(=O)c1ccccc1-c1cc(C(=O)O)cc(S(=O)(=O)NC(C)C)c1` the value was 0.5422%; for `CN1CCOC(C(=O)N(C)c2ccc3c(c2)CCO3)C1` (stereo not drawn), -1.104%; for `CN(C)C(=O)C1CN(Cc2ccc(C#N)cc2)c2ccccc2O1` (stereo not drawn), -2.727%.
In the case of `Cc1ccsc1CNC(=O)c1ccc(N2CCOC2=O)cc1`, the “Percent Effect” value is recorded as 25.75%.
For `CC(O)CN1CCC(CNCc2ccccc2OC(F)(F)F)CC1` (stereo not drawn) the value was -2.479%; for `CC(C)N(C)S(=O)(=O)N1CCN(Cc2ccco2)CC1`, -10.02%; for `CNc1cccc(C2CN(C(=O)CNS(C)(=O)=O)CCO2)n1` (stereo not drawn), 125.9%.
The figure for `NC1CCN(C(=O)c2cnc(Cc3c(Cl)cccc3Cl)nc2O)C1` (stereo not drawn) is -9.17%; for `O=C(NCCNC(=O)c1scnc1Cl)c1ccccc1` it is -1.754%.
For `CC(C)c1ccc(C(N)c2cccs2)cc1` (stereo not drawn) the value was -4.854%.
As for `CC(O)C1CCN(c2cc(Cl)ccc2C#N)CC1` (stereo not drawn), the “Percent Effect” value is -3.342%.
As for `CC(=O)NCC1CCN(Cc2nc(C3CC3)no2)CC1`, the “Percent Effect” value is recorded as 21.76%.
For `COCC[C@]1(O)CCN(S(=O)(=O)c2ccc(C)cc2OC)C[C@H]1C` the value was -114.9%; for `Cc1nccn1CCCN1CCCC(c2nccn2CC2CCC2)C1` (stereo not drawn), 94.54%.
As for `CNC(=O)N1C[C@H]2N(c3ncccn3)CCC[C@@]2(C(=O)NCC2CC2)C1`, the “Percent Effect” value amounted to 110.5%.
As for `Cn1ccc(C(=O)N2CCCC(Cc3cccc4ncccc34)C2)n1` (stereo not drawn), the “Percent Effect” value was -23.19%.
The figure for `CCC(C)NC(=O)NCCCn1nc2ccccn2c1=O` (stereo not drawn) is -2.078%; for `CCc1nccn1C1CCCN(C(=O)c2cnc3onc(C)c3c2)C1` (stereo not drawn) it is -19.2%.
The figure for `Cc1csc(N2CCN(C(=O)CCn3cncn3)CC2)n1` is 2.857%.
Consider `COCC1CN(c2ccc(C)nn2)Cc2cnn(C)c21.O=C(O)C(F)(F)F.O=C(O)C(F)(F)F` (stereo not drawn), for which the “Percent Effect” value was determined as 88.37%.
For `Cc1nccn1C1CCCN(C(=O)CCCNc2ncccn2)C1` (stereo not drawn) the value was 106.9%.
The figure for `CS(=O)(=O)Nc1cccc(CNC(=O)CCC(=O)c2cccs2)c1` is 1.298%; for `Cc1ccc(NC(=O)C2CSCN2C(=O)c2cnccn2)c(C)c1` (stereo not drawn) it is -0.3998%.
The figure for `COCCn1cnc2c(F)cc(Br)cc2c1=O` is 109.9%; for `N#Cc1ccsc1C(=O)N1CCCN(Cc2cscn2)CC1` it is 105.7%.
Regarding `COCC1CCCN(C(=O)c2cc(Cn3ccc4ccccc43)[nH]n2)C1` (stereo not drawn), the “Percent Effect” value is -4.391%.
The figure for `O=C(O)C(F)(F)F.OCCOCc1ncn2c1CN(Cc1cccs1)CCC2` is 0.3209%.
The figure for `Cc1ccc(S(=O)(=O)NC(=O)CCOCC(C)C)s1` is 14.43%; for `CCN(C)c1ncnc2c1CCN(C(=O)c1ccno1)CC2` it is -25.29%.
The figure for `Cc1cc(NC(=O)C(C)N2CCCN(c3nccs3)CC2)on1` (stereo not drawn) is -9.765%; for `COc1c(C2CCCN2C(=O)c2cccc(C(N)=O)c2)c(C)nn1C` (stereo not drawn) it is 8.718%.
Turning to `COCCN1C(=O)C2(CCC(C(=O)Nc3cccc(C)c3)CC2)N=C1C` (stereo not drawn), the “Percent Effect” value is given as -14.6%.
For `CN(Cc1ccsc1)C(=O)Nc1ccc(S(=O)(=O)N(C)C)cc1` the value was 5.237%.
The figure for `CCCc1cc(CNc2cc(CCC)nc3ccnn23)on1` is -13.04%; for `CS(=O)(=O)c1ccc(CN2C[C@@H]3OCC(=O)N(CC(N)=O)[C@@H]3C2)cc1` it is 4.5%.
For `CO[C@@H]1CN(c2ccccc2)S(=O)(=O)[C@@]12CCNC2` the value was 127.8%.
Take `CCC(CC#N)n1ccc(C(F)(F)F)n1` (stereo not drawn): the “Percent Effect” value turned out to be 100.1%.
The figure for `CCc1nc(C2CCCN2C(=O)C2=COCC2)no1` (stereo not drawn) is -4.333%; for `Cc1nccn1C1CCCN(C(=O)c2ccc3c(c2)CCC3)C1` (stereo not drawn) it is 108.9%; for `CN(CCNS(C)(=O)=O)CC(c1cccs1)N1CCOCC1` (stereo not drawn) it is -6.912%.
For `Cc1occc1C(=O)N1CCc2c(CNc3ncccn3)cncc2C1.Cl` the value was -10.41%; for `CS(=O)(=O)N1CC2(CCN(CC3CC3)C2)Cc2ccccc21` (stereo not drawn), 119.1%.
The figure for `CCNC(=O)N1CCN(Cc2nc3ccccc3[nH]2)[C@@H]2CS(=O)(=O)C[C@@H]21` is 3.535%.
Take `CO[C@H]1CO[C@@]2(CCCN(C(=O)C3=CCCCC3)C2)C1`: the “Percent Effect” value is given as -11.4%.
The figure for `CNC(=O)N1CCN(C(=O)C(C)C)CC2(CC(=O)N(C)C2)C1` (stereo not drawn) is -13.05%; for `CC(c1nc(C2CC2)no1)N(C)Cc1ccc(C#N)cc1` (stereo not drawn) it is 15.66%.
